Bioassay records from PubChem BioAssay.
Most compounds without a hit are left out; they make up all but 27% or so of the library.
EphB4 ephrin blk = blocks human EphB4 binding to ephrin-B2 | EphB4 LBD / TNYL-RAW-Alexa532 peptide, fluorescence polarization | inhibition, % at 7 µM | hit rate 0.15% among 97,000 | AID 720;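 active = inhibition above the screen-wide mean inhibition plus 3 SD, cut at about 15% in these data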;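 also: 0% = DMSO wells and 100% = excess unlabeled TNYL-RAW peptide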
CYP2C19 activ = activators of human cytochrome P450 2C19; P33261; recombinant CYP2C19, luciferin-H EGE luminescence; hits give high values; 0 = fully inhibited enzyme, 1 = untreated enzyme; activation factor at 5 µM; 96,000 tested, under 10 active;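 active = activation factor of at least 2 at 5 µM in the primary screen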;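 also: 0 = wells with 2.5 mM tranylcypromine and 1 = vehicle-only wells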
CYP2C9 activ = CYP2C9 (human) activation | activation factor at 5 µM | AID 1024 | recombinant CYP2C9, luciferin-H conversion, luminescence; hits give high values; factor 1 = untreated enzyme, 0 = blocked | hit rate 1.4% among 96,000;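 active = activation factor of 2 or more for CYP2C9 at a 5 µM dose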;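 also: 0 = sulfaphenazole-blocked wells and 1 = vehicle-only wells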
Target sequence (P11712 whole entry, looked up): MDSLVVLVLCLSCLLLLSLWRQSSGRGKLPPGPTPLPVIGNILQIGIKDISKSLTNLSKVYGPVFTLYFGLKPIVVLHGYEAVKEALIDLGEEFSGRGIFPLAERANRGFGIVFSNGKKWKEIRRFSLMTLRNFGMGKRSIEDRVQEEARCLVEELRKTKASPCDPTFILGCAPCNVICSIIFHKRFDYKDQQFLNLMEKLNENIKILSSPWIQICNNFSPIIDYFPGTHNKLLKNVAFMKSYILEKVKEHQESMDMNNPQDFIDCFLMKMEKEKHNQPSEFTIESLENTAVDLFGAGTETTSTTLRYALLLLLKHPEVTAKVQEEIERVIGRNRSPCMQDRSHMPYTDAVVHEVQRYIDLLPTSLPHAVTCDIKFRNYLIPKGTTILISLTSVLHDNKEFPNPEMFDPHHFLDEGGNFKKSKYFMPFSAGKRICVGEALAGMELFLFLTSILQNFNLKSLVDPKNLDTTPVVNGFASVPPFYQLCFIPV
CYP2C19 inhib = blocks human cytochrome P450 2C19; P33261; CYP2C19 Supersomes, luciferin-H EGE luminescence, 30 min; inhibition, % at 5 µM; hit rate 21% among 96,000;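 active = CYP2C19 inhibition above a set limit at 5 µM in the primary screen, cut at about 50% in these data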;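 also: plate controls were negative control wells for no effect and 2.5 mM tranylcypromine positive control for full effect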
CYP2C9 inhib = blocks human cytochrome P450 2C9; P11712; CYP2C9 Supersomes, luciferin-H conversion, luminescence; inhibition, % at 5 µM; hit rate 20% among 96,000; AID 777;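 active = blocking of liver enzyme CYP2C9 beyond about 50% at 5 µM, limit read from the data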
* = called active by the depositor.

`CC1(C)C(=O)OC(c2cccs2)C(C)(C)C1=O` (configuration not stated) gave EphB4 ephrin blk 3, CYP2C19 activ 0.3, CYP2C9 activ 1, CYP2C19 inhib 71* and CYP2C9 inhib 5.
Screening CN1/C(=C\C(=O)COc2ccc3c(c2)OCO3)C(C)(C)c2ccccc21 returned EphB4 ephrin blk -1, CYP2C19 activ 0.8, CYP2C9 activ 0.1, CYP2C19 inhib 24 and CYP2C9 inhib 87*.
Cc1c(NC(=O)c2ccccc2NS(=O)(=O)c2ccc(Br)cc2)c(=O)n(-c2ccccc2)n1C was read as EphB4 ephrin blk -7, CYP2C19 activ 1.1, CYP2C9 activ 0.5, CYP2C19 inhib -8 and CYP2C9 inhib 45.
For CCOC(=O)c1c(C)[nH]c(/C(C)=N/O)c1C the results were EphB4 ephrin blk 4, CYP2C19 activ 0.8, CYP2C9 activ 1, CYP2C19 inhib 23 and CYP2C9 inhib 2.
Cc1ccc(-c2c3c(nc4sc(C(N)=O)c(N)c24)CCC3)cc1 was read as EphB4 ephrin blk 9, CYP2C19 activ 0.9, CYP2C9 activ 0.6, CYP2C19 inhib 5 and CYP2C9 inhib 39.
Screening C=CCNC(=O)c1sc(=S)n(-c2ccc(C(=O)OCC)cc2)c1N returned CYP2C19 activ 0.8, CYP2C9 activ 0.4, CYP2C19 inhib 16 and CYP2C9 inhib 56*.
Screening O=C(CN1CCOCCOCCOCCOCC1)Nc1ccccc1 returned EphB4 ephrin blk 8.
COc1ccc(CC(=O)Nc2nc3ccc(F)cc3s2)cc1S(=O)(=O)N1CCOCC1 was read as EphB4 ephrin blk 4, CYP2C19 activ 0.2, CYP2C9 activ 0.3, CYP2C19 inhib 75* and CYP2C9 inhib 75*.
`CC(CNCC1CCCO1)COc1ccccc1` (configuration not stated) gave EphB4 ephrin blk 0, CYP2C19 activ 0.9, CYP2C9 activ 0.7, CYP2C19 inhib 14 and CYP2C9 inhib 25.
Screening COc1cc(C(c2sc3nc(C)nn3c2O)N2CCc3ccccc3C2)cc(OC)c1OC (configuration not stated) returned CYP2C19 activ 0.2, CYP2C9 activ 0.7, CYP2C19 inhib 84* and CYP2C9 inhib 33.
`O=C(CCc1ccc(S(=O)(=O)N2CCOCC2)cc1)Oc1ccccc1` gave EphB4 ephrin blk 4, CYP2C19 activ 0.9, CYP2C9 activ 0.8, CYP2C19 inhib 5 and CYP2C9 inhib 22.
Screening O=C(C(Cc1ccccc1)NS(=O)(=O)c1cccc2cccnc12)N1CCc2ccccc21 (configuration not stated) returned EphB4 ephrin blk 3, CYP2C19 activ 0.9, CYP2C9 activ 0.7, CYP2C19 inhib 13 and CYP2C9 inhib 31.
For FC(F)(F)c1nnc2ccc(-n3ccnc3)nn12 the results were EphB4 ephrin blk -7, CYP2C19 activ 1, CYP2C9 activ 1, CYP2C19 inhib -3 and CYP2C9 inhib -1.
`COc1ccc(CCNC(=O)CC2Oc3ccc(Cl)cc3NC2=O)cc1OC` (configuration not stated) gave EphB4 ephrin blk -2, CYP2C19 activ 0.4, CYP2C9 activ 1.5, CYP2C19 inhib 59* and CYP2C9 inhib -51.
For CN(C)Cc1nc2c([nH]1)c(=O)n(C)c(=O)n2C the results were EphB4 ephrin blk 3, CYP2C19 activ 0.5, CYP2C9 activ 0.9, CYP2C19 inhib 51* and CYP2C9 inhib 6.
Screening O=C(NCC(c1cccnc1)N1CCN(c2ccc(F)cc2)CC1)c1ccc(F)cc1 (configuration not stated) returned EphB4 ephrin blk 3, CYP2C19 activ 0.2, CYP2C9 activ 0.2, CYP2C19 inhib 81* and CYP2C9 inhib 77*.
C(=C\c1nc2ccccc2[nH]1)/c1ccccc1 was read as EphB4 ephrin blk 3, CYP2C19 activ 0.3, CYP2C9 activ 0.4, CYP2C19 inhib 72* and CYP2C9 inhib 60*.
Screening COc1ccc(OCC(O)CNC(=O)c2ccc(Br)cc2)cc1 (configuration not stated) returned EphB4 ephrin blk -3, CYP2C19 activ 0.5, CYP2C9 activ 0.5, CYP2C19 inhib 52* and CYP2C9 inhib 46.
For O=C(NC1CCCCC1)N1CCCC1 the results were EphB4 ephrin blk 6.
For CSc1nc(N)nc(SCC(=O)C(C)(C)C)c1C#N the results were EphB4 ephrin blk 3, CYP2C19 activ 0.6, CYP2C9 activ 0.3, CYP2C19 inhib 44 and CYP2C9 inhib 73*.
For O=C(NCc1cccnc1)/C(=C/c1ccc(-c2cccc(C(F)(F)F)c2)o1)NC(=O)c1ccccc1 the results were EphB4 ephrin blk -3, CYP2C19 activ 0.7, CYP2C9 activ 0.8, CYP2C19 inhib 31 and CYP2C9 inhib 24.
Screening Cc1ccc(NC(=O)CC2NCCNC2=O)cc1 (configuration not stated) returned EphB4 ephrin blk -7, CYP2C19 activ 1.1, CYP2C9 activ 1.1, CYP2C19 inhib -9 and CYP2C9 inhib -11.
For CC(=O)N1CCN(c2ccc(NCc3ccc(C)s3)cc2)CC1 the results were EphB4 ephrin blk 1, CYP2C19 activ 0.8, CYP2C9 activ 0.7, CYP2C19 inhib 22 and CYP2C9 inhib 33.
`CCOC(=O)c1[nH]c(C)c(C(=O)NC2CCCCCC2)c1C` gave EphB4 ephrin blk 3.
CCn1c(SCC(=O)Nc2oc(-c3ccccc3)c(-c3ccccc3)c2C#N)nnc1-c1cc(OC)cc(OC)c1 was read as EphB4 ephrin blk 9, CYP2C19 activ 0.4, CYP2C9 activ 0, CYP2C19 inhib 59* and CYP2C9 inhib 100*.
For COc1ccc(CNC(=O)c2csc(Cc3ccc(Cl)cc3)n2)cc1 the results were EphB4 ephrin blk 4, CYP2C19 activ 0.4, CYP2C9 activ 0.4, CYP2C19 inhib 57* and CYP2C9 inhib 62*.
For Cc1ccc(NC(=O)c2ccc(Cn3cc(Br)cn3)o2)cc1 the results were EphB4 ephrin blk -7.
For CCCn1c(N)c(C(=O)COC(=O)c2c(C)noc2C)c(=O)n(C)c1=O the results were EphB4 ephrin blk 5, CYP2C19 activ 0.9, CYP2C9 activ 0.5, CYP2C19 inhib 14 and CYP2C9 inhib 51*.
For CCN1CCN(c2nc3c(c(=O)n(C)c(=O)n3C)n2CCSc2ncccn2)CC1 the results were EphB4 ephrin blk -8, CYP2C19 activ 1, CYP2C9 activ 0.8, CYP2C19 inhib 5 and CYP2C9 inhib 18.
Screening COc1cc2c(cc1NC(=O)Cn1cnc3c1c(=O)n(C)c(=O)n3C)oc1ccccc12 returned EphB4 ephrin blk 6, CYP2C19 activ 1, CYP2C9 activ 1.1, CYP2C19 inhib 0 and CYP2C9 inhib -7.
Screening COc1ccccc1-c1nnc2sc(-c3cnccn3)nn12 returned EphB4 ephrin blk -3, CYP2C19 activ 0.3, CYP2C9 activ 0.8, CYP2C19 inhib 75* and CYP2C9 inhib 23.
For Cc1ccc(CNC(=O)C(C)OC(=O)c2ccco2)cc1 (configuration not stated) the results were CYP2C19 activ 0.3, CYP2C9 activ 0.4, CYP2C19 inhib 72* and CYP2C9 inhib 55*.
